PubChem BioAssay (NCATS)
Inconclusive results are not listed. A call without a number means that no potency is given here. A number with no mark means an inactive call. Calls of active or inactive are those of the source. The call rests on the fitted dose curve; in most records, active means well fitted inhibition curve with a large enough effect; inconclusive means small, poorly fitted or top-dose-only effect; inactive means flat fitted curve, though single readings scatter.

Assays:
PC26 = assay: qHTS profiling for inhibitors of Plasmodium falciparum proliferation (AID 504749); conditions: P. falciparum in erythrocytes, SYBR Green DNA, 72 h; series mostly up to 28.7 µM
Outline: (§1)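 SYBR Green fluorescence (ex 485 nm, em 535 nm) reports parasite DNA after 72 h compound exposure of infected red cells at 0.3% parasitemia, 2.5% hematocrit; signal normalized to 0.29 uM artemisinin and vehicle wells.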

PC49 = assay: as above; conditions: P. falciparum in erythrocytes, SYBR Green DNA, 72 h; series mostly up to 28.7 µM
Outline: as §1

SC27B = assay: as above; conditions: P. falciparum in erythrocytes, SYBR Green DNA, 72 h; series mostly up to 28.7 µM
Outline: as §1

TAB109 = assay: as above; conditions: P. falciparum in erythrocytes, SYBR Green DNA, 72 h; series mostly up to 28.7 µM
Outline: as §1

TAB113 = assay: as above; conditions: P. falciparum in erythrocytes, SYBR Green DNA, 72 h; series mostly up to 28.7 µM
Outline: as §1

TAB165 = assay: as above; conditions: P. falciparum in erythrocytes, SYBR Green DNA, 72 h; series mostly up to 28.7 µM
Outline: as §1

W2 = assay: as above; conditions: P. falciparum in erythrocytes, SYBR Green DNA, 72 h; series mostly up to 28.7 µM
Outline: as §1

KB-3-1 = assay: Cytotoxic Profiling of Annotated Libraries Using Quantitative High-Throughput Screening (AID 1296008); conditions: Five cell lines viability, CellTiter-Glo ATP luminescence, 48-72 h; max response: hits give low values
Outline: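 Cells exposed to compounds for 48 or 72 hr at 37 degrees Celsius. Viability read as ATP-coupled luminescence with CellTiter-Glo after 10 min at room temperature.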
Further: nearly all actives have a fitted effect of over 60% in size.
Potency means the concentration at half of the fitted maximal effect.

SMILES | Potency (PC26) | Potency (PC49) | Potency (SC27B) | Potency (TAB109) | Potency (TAB113) | Potency (TAB165) | Potency (W2) | max response (KB-3-1) [%] | Potency (KB-3-1)
FCOC(C(F)(F)F)C(F)(F)F | inactive | inactive | inactive | inactive | inactive | inactive | inactive | 6.78 | 
COc1ccc2c(=O)c(C)c(-c3ccccc3)oc2c1CN(C)C | inactive | inactive | inactive | inactive | inactive | inactive | 6.75 µM (active) | 2.73 | 
CC(C)CCCC(C)NC(C)C (centres undefined) | inactive | inactive | inactive | inactive | inactive | inactive | inactive | 0.846 | 
CCOc1ccc(NC(=S)Nc2ccc(OCC)cc2)cc1 | inactive | inactive | inactive | inactive | inactive | inactive | inactive | 43.1 | 
CC(CNC(=O)c1cccnc1)NC(=O)c1cccnc1 (centres undefined) | inactive | inactive | inactive | inactive | inactive | inactive | inactive | -1.27 | 
C[Se]CC[C@H](N)C(=O)O | inactive | inactive | inactive | inactive | inactive | inactive | inactive | 0.415 | 
C[C@H](CCC(=O)O)[C@H]1CC[C@H]2[C@@H]3CC[C@@H]4C[C@H](O)CC[C@]4(C)[C@H]3C[C@H](O)[C@]12C | inactive | inactive | inactive | inactive | inactive | inactive | inactive | -0.187 | 
CC1(C)S[C@@H]2[C@H](NC(=O)C3(N)CCCCC3)C(=O)N2[C@H]1C(=O)O | inactive | inactive | inactive | inactive | inactive | inactive | inactive | -2.76 | 
CCCC(=O)O | inactive | inactive | inactive | inactive | inactive | inactive | inactive | 2.03 | 
CC(C)(C)c1ccc2c(S(=O)(=O)O)c(C(C)(C)C)ccc2c1 | inactive | inactive | inactive | inactive | inactive | inactive | inactive | 3.96 | 
CNC(=O)C[C@@H](N)C(=O)N[C@@H](C(=O)N[C@@H]1C(=O)N2[C@@H]1SC(C)(C)[C@@H]2C(=O)O)c1ccc(O)cc1 | inactive | inactive | inactive | inactive | inactive | inactive | inactive | -18.5 | 
C=C1C(CCl)(CCl)C2(Cl)C(Cl)C(Cl)C1(Cl)C2(Cl)Cl (centres undefined) | 1.9 µM (active) | 3.98 µM (active) | 1.78 µM (active) | 3.16 µM (active) | 2.82 µM (active) | 1.78 µM (active) | 0.849 µM (active) | 3.52 | 
ClC(Cl)Cl | inactive | inactive | inactive | inactive | inactive | inactive | inactive | 3.29 | 
O=C(Nc1ccc(O)cc1)c1ccccc1O | inactive | inactive | inactive | inactive |  |  | inactive | 4.06 | 
CN(C)C=Nc1c(I)cc(I)c(CCC(=O)O)c1I | inactive | inactive | inactive | inactive | inactive | inactive | inactive | 0.601 | 
FC(F)(F)C(F)(F)C(F)(F)C(F)(F)C(F)(F)F | inactive | inactive | inactive | inactive | inactive | inactive | inactive | -12.9 | 
CN=C1C=CC(=C(c2ccc(N(C)C)cc2)c2ccc(N(C)C)cc2)C=C1 | 1.69 µM (active) | 1.41 µM (active) | 1 µM (active) | 0.891 µM (active) | 0.891 µM (active) | 0.891 µM (active) | 0.151 µM (active) |  | 7.31 µM (active)
CC12CCC(C[N+](C)(CCC[N+](C)(C)C)C1)C2(C)C (centres undefined) | inactive | inactive | inactive | inactive | inactive | inactive | inactive | -0.0096 | 
CCCCCCCCCCCCCC(=O)OCC(COP(=O)([O-])OCC[N+](C)(C)C)OC(=O)CCCCCCCCCCCCC (centres undefined) | inactive | inactive | inactive | inactive | inactive | inactive | inactive | 15.8 | 
CC(C)(C)CC(C)(C)c1ccc(OCCO)cc1 | inactive | inactive | inactive | inactive | inactive |  | inactive | -16.2 | 
O=C1CCC(=O)N1CO | inactive | inactive | inactive | inactive | inactive | inactive | inactive | -1.35 | 
FC(F)(F)COCC(F)(F)F | inactive | inactive | inactive | inactive | inactive | inactive | inactive | -9.66 | 
c1ccc(-n2cnnn2)cc1 | inactive | inactive | inactive | inactive | inactive | inactive | inactive | 0.0496 | 
CCCc1ccc(C(=O)O)cc1 | inactive | inactive | inactive | inactive | inactive | inactive | inactive | 8.62 | 
CCCCCCCCCCCCCCCCCC(=O)OC[C@@H](O)[C@H]1OC[C@H](O)[C@H]1O | inactive | inactive | inactive | inactive | inactive | inactive | inactive | -10 | 
CC(C)OC(=O)Nc1ccc2nc(-c3cscn3)[nH]c2c1 | inactive | inactive | inactive | inactive | inactive | inactive | inactive |  | 5.8 µM (active)

SMILES | Potency (PC26) | Potency (PC49) | Potency (SC27B) | Potency (TAB109) | Potency (TAB113) | Potency (TAB165) | Potency (W2) | max response (KB-3-1) [%] | Potency (KB-3-1)
O=C(O)CCC/C=C\C[C@@H]1[C@@H](/C=C/[C@@H](O)COc2cccc(Cl)c2)[C@H](O)C[C@@H]1O | inactive | inactive | inactive | inactive | inactive | inactive | inactive | -2.7 | 
CC12CCC(C1)C(C)(C)C2=O (centres undefined) | inactive | inactive | inactive | inactive | inactive | inactive | inactive | 3.69 | 
CC(=O)N[C@@H]1C(O[C@H]2O[C@H](C(=O)O)C(O)[C@H](O)[C@H]2O)[C@H](O)[C@@H](CO)O[C@H]1O[C@@H]1C(C(=O)O)O[C@@H](O[C@H]2[C@H](O)[C@@H](CO)OC(O)[C@@H]2NC(C)=O)[C@H](O)[C@H]1O (some centres undefined) | inactive | inactive | inactive | inactive | inactive | inactive | inactive | -7.66 | 
CC(O)CN(C)C (centres undefined) | inactive | inactive | inactive | inactive | inactive | inactive | inactive | -6.37 | 
CO/N=C(\C(=O)N[C@@H]1C(=O)N2C(C(=O)[O-])=C(C[n+]3cccc4c3CCC4)CS[C@H]12)c1csc(N)n1 | inactive | inactive | inactive | inactive |  | inactive | inactive | -1.98 | 
CN1c2c(nc(N)[nH]c2=O)NCC1CNc1ccc(C(=O)NC(CCC(=O)O)C(=O)O)cc1 (centres undefined) | inactive | inactive | inactive | inactive |  | inactive | inactive | 9 | 
CCCCCCCCCCCC(=O)N(CCO)CCO | inactive | inactive | inactive | inactive | inactive | inactive | inactive | -11.5 | 
CCCCO | inactive | inactive | inactive | inactive | inactive | inactive | inactive | -19.5 | 
FC(F)OC(Cl)C(F)(F)F (centres undefined) | inactive | inactive | inactive | inactive | inactive | inactive | inactive | 0.674 | 
OC1OC[C@@H](O)[C@H](O)[C@@H]1O (some centres undefined) | inactive | inactive | inactive | inactive | inactive | inactive | inactive | 12.5 | 
CN[C@@H]1[C@H](O[C@H]2[C@H](O[C@H]3[C@H](O)[C@@H](O)[C@H](N=C(N)N)[C@@H](O)[C@@H]3N=C(N)N)O[C@@H](C)[C@]2(O)C=O)O[C@@H](CO)[C@H](O)[C@H]1O | inactive | inactive | inactive | inactive | inactive | inactive | inactive | 22.5 | 
O=C(O)CCCC/C=C(\c1ccccc1)c1cccnc1 | inactive | inactive | inactive | inactive | inactive | inactive | inactive | -9.78 | 
COC(=O)C(CN)c1c[nH]c2ccc(OC)cc12 (centres undefined) | inactive | inactive | inactive | inactive | inactive | inactive | inactive | 9.41 | 
O=C(O)/C=C/c1ccccc1 | inactive | inactive | inactive | inactive | inactive | inactive | inactive | 5.56 | 
Cc1ncc(C[n+]2csc(CCOP(=O)(O)OP(=O)(O)O)c2C)c(N)n1 | inactive | inactive | inactive | inactive | inactive | inactive | inactive | -1.51 | 
COC(=O)CCC[N+](C)(C)C | inactive | inactive | inactive | inactive | inactive | inactive | inactive | -6.27 | 
C=CCCCCCCCCC(=O)OC | inactive | inactive | inactive | inactive | inactive | inactive | inactive | 9.89 | 
CCC(C)[C@@H](N)C(=O)O (some centres undefined) | inactive | inactive | inactive | inactive | inactive | inactive | inactive | 1.62 | 
CC(=O)Nc1ccc(OC(=O)c2ccccc2O)cc1 | inactive | inactive | inactive | inactive | inactive | inactive | inactive | -18 | 
C[Si](C)(C)O[Si](C)(C)C | inactive | inactive | inactive | inactive | inactive | inactive | inactive | -5.55 | 
CCCCC(CC)COS(=O)(=O)O (centres undefined) | inactive | inactive | inactive | inactive | inactive | inactive | inactive | -16.9 | 
CCCCC/C=C\C/C=C\C/C=C\CCCCC(=O)O | inactive | inactive | inactive | inactive |  | inactive | inactive | -2.17 | 
O[C@@H]([C@H](O)[C@H](O)CBr)[C@H](O)CBr | inactive | inactive | inactive | inactive | inactive | inactive | inactive | -3.83 | 
N[C@@H](Cc1cc(I)c(Oc2ccc(O)c(I)c2)c(I)c1)C(=O)O |  | inactive |  |  |  |  | 9.53 µM (active) |  | 
CN1CCc2c(c3ccccc3n2Cc2ccccc2)C1 |  | inactive | inactive | inactive | inactive |  | 2.56 µM (active) | 8.09 | 
